Screens from PubChem.
A selection: hits, their analogues and other compounds. The true share with any hit is near 2.4%.
TMEM16A inh: blocks the mouse calcium-activated chloride channel TMEM16A; Q8BHY3; HEK293 TMEM16A/YFP iodide influx fluorescence, ionomycin; normalized B-score (activity score, 25-100; higher = stronger inhibition) at 10 µM; 310,000 compounds, 1.2% hits; AID 588511;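 active means ratio plate-corrected score three or more library SD toward inhibition, starting fluorescence score within five deviations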;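 further: score derived from kinetic fluorescence span divided by baseline fluorescence per well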
Target sequence (Q8BHY3 whole entry, looked up): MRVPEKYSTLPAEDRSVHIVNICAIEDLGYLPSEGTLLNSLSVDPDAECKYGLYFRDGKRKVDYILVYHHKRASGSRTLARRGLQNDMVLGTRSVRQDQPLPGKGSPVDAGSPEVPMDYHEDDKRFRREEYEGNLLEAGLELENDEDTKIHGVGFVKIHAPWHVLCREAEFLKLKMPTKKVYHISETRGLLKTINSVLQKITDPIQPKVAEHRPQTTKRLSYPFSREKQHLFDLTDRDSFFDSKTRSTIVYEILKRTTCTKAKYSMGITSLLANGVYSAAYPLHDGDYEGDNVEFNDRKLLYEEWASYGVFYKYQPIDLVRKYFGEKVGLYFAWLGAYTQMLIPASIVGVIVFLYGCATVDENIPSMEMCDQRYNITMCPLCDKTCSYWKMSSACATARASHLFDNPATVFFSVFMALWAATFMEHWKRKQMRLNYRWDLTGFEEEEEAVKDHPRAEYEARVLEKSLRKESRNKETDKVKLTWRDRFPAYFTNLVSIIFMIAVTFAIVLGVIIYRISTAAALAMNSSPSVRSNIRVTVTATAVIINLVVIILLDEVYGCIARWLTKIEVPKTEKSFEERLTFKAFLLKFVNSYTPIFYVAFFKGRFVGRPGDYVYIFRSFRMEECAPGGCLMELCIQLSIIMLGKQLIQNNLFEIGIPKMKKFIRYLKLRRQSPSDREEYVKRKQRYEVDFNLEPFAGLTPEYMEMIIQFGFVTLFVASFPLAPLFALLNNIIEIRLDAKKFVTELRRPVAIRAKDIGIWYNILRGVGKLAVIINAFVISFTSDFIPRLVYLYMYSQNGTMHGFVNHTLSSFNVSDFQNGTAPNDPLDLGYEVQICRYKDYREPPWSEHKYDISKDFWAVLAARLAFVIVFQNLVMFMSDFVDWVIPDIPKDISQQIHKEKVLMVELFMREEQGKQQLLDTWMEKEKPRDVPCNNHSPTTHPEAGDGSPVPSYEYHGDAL
CHT inh: inhibits the human high affinity choline transporter. Q9GZV3. CHT-expressing cells, membrane potential dye, choline response; stronger effect = lower value. B-score at 10 µM. 310,000 compounds, 0.86% hits. AID 488975;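 active means B-score over 3 SD under the library average, and starting fluorescence ratio not unusually high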;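 further: choline stimulus applied at its EC90 after an EC20 pre-addition; B-score computed on integrated fluorescence ratio after choline addition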
ANO1 activ: activators or potentiators of mouse TMEM16A chloride channel; B-score at 10 µM; Q8BHY3; 340,000 compounds, 0.3% hits; HEK293 TMEM16A/YFP-H148Q/I152L, iodide quench fluorescence; stronger effect = lower value;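 active means fluorescence-ratio B-score plate-corrected deviation score at least 3 library SD below zero, with starting fluorescence score within 5 deviations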;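 further: channel opened by trigger with iodide after compound preincubation; score built on the fluorescence ratio of max minus min over baseline; more negative score means more quench and so TMEM16A activation or potentiation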
CHT allo act: human CHT allosteric activation | CHT-expressing cells, membrane potential dye, choline EC20; stronger effect = higher value; LV-AA mutant CHT in HEK293 cells | AID 488977 | 310,000 compounds, 0.49% hits | B-score at 10 µM;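 active means initial fluorescence not abnormally high and integrated response B-score, plate-corrected, over 3 SD above library mean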
CHT inh conf: confirmation of human choline transporter CHT inhibitors. 2,400 compounds, 70% hits. shares compounds with CHT inh. CHT activity remaining % of control (stronger effect = lower value), % at 10 µM. CHT-expressing cells, choline membrane potential dye; LV-to-AA substituted CHT, HEK293 cells;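 active means choline transporter activity left, mean of duplicates at 10 µM, below buffer-only control mean minus 3 SD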;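 further: depolarization triggered by choline at its EC90 following an EC20 pre-addition; 0% = hemicholinium-3 full block and 100% = buffer-only control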
HEK293 MPD ctr: counter-screen for CHT inhibitors: effect in parental HEK293 cells | shares compounds with CHT inh | membrane potential dye, choline response; active = decrease or increase beyond buffer ±3SD | membrane potential ratio readout (active if shifted either direction beyond buffer ±3SD; no single direction) at 10 µM | 2,400 compounds, 4% hits;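 further: parental cells lack the transporter so any hit is non-specific; ratio is peak minus trough fluorescence over baseline after EC90 choline challenge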
Active calls of the source: *; i = inactive; . = no result given.

SMILES | TMEM16A inh | CHT inh | ANO1 activ | CHT allo act | CHT inh conf | HEK293 MPD ctr
O=C1/C(=C\c2ccco2)SC(=S)N1c1ccccc1 | i | i | i | i | . | .
COc1ccc2c(c1)c(C(=O)N/N=C/c1ccc(OC)c(OC)c1)c(C)n2C | i | i | i | i | . | .
CC(C)CSc1nnc(N)s1 | i | i | i | i | . | .
CC(C)CC(=O)N1CCC(O)(CS(=O)(=O)c2ccc(Cl)c(Cl)c2)CC1 | i | i | i | i | . | .
CCCCc1cc(=O)oc2cc(O)cc(O)c12 | i | -7.9* | i | i | 40%* | i
O=C(Cn1[nH]c(=O)c2ccccc2c1=O)OCC(=O)N1CCc2ccccc2C1 | i | -5.4* | i | i | i | i
CC(C)c1nc(C(=O)N2CCCC(CCC(=O)N(C)CCc3ccccn3)C2)cs1 (stereo not given) | i | -5.4* | i | i | i | i
COc1ccc(-c2[nH]ncc2C=O)cc1OC | i | i | i | i | . | .
CCc1cc(C(=O)NNC(=S)NC2CCCCC2)cs1 | i | i | i | i | . | .
C#CC[N+]1(CC#Cc2cccc(C)c2)CCCCC1 | i | -6.7* | i | i | 39%* | i
Cc1ccc(CN(Cc2cc3cc4c(cc3[nH]c2=O)OCCO4)Cc2nnnn2Cc2ccco2)cc1 | i | i | i | i | . | .
COC(=O)CSc1nnc(-c2ccc(NS(=O)(=O)c3ccccc3)cc2)o1 | 25* | -5.9* | i | i | 39%* | i
CCCc1nnc(NC(=O)c2cn(CC)c3cc(N4CCN(C)CC4)c(F)cc3c2=O)s1 | i | -5.2* | i | i | i | i
CC(C)(CO)NC(=O)Nc1ccc(Cl)c(Cl)c1 | i | i | i | i | . | .
Cc1ccc(S(=O)(=O)N2CCC(C(=O)C3C(=O)CC(C)(C)CC3=O)CC2)cc1 | i | -6.4* | i | i | i | i
CCN(CC)S(=O)(=O)c1ccc(C(=O)N2CCN=C2SCc2cccnc2)cc1 | i | i | i | i | . | .
COc1ccc(N(CC(=O)NCc2ccc(Cl)cc2)S(=O)(=O)c2ccccc2[N+](=O)[O-])c(OC)c1 | i | i | i | i | . | .
COc1cccc(C(=O)NC2CC3CCCC(C2)N3Cc2ccc(C)cc2)c1 (stereo not given) | i | i | i | i | . | .
Cc1ccc(NC(=O)C2CCCN(C(=O)c3ccc(Cl)cc3)C2)cc1S(=O)(=O)N1CCOCC1 (stereo not given) | i | i | i | i | . | .
Cc1cccc(N(CC(=O)N2CCc3ccccc3C2)S(C)(=O)=O)c1C | i | i | i | i | . | .
CCCCCc1cc(=O)oc2c(C(CCN3CCCC3)c3ccc(N(C)C)cc3)c(OC)cc(OC)c12 (stereo not given) | i | -6.3* | i | i | i | i
COc1cccc(NC(=O)C2CCC(CNS(=O)(=O)c3ccc4c(c3)CC(C)N4C(C)=O)CC2)c1 (stereo not given) | i | i | i | i | . | .
c1ccc(CNc2cnccn2)cc1 | i | i | i | i | . | .
Cc1c(Cl)cccc1NC(=O)C(=O)NNC(=O)c1ccccc1F | i | i | i | i | . | .
O=c1cc(CSc2ccccc2)nc(-c2ccncc2)[nH]1 | i | -6.5* | i | i | i | i
SMILES | TMEM16A inh | CHT inh | ANO1 activ | CHT allo act | CHT inh conf | HEK293 MPD ctr
O=C(Cn1ncc2c3ccccc3n(Cc3ccccc3F)c2c1=O)NCCN1CCOCC1 | i | -9.9* | i | i | 28%* | i
c1ccc(CN2CCC(Nc3nc(-c4ccccc4)nc4ccccc34)CC2)cc1 | i | -6.3* | i | i | i | i
COC(=O)c1cc(C(=O)OC)cc(N2C(=O)CC(NNC(=O)c3ccc(C)cc3)C2=O)c1 (stereo not given) | i | -5.4* | i | i | i | i
COCc1c(C(=O)NC2CCCCC2)sc2cccc(F)c12 | . | . | i | . | . | .
CC(=O)c1ccc(NC(=O)CCNS(=O)(=O)c2ccccc2F)cc1 | i | i | i | i | . | .
COc1ccccc1/C=C1\SC(=S)N(CC(=O)Nc2nnc(C)s2)C1=O | i | i | . | i | . | .
O=C(COC(=O)CCCSc1nc2ccccc2[nH]1)NC(=O)NC1CCCC1 | i | -7.3* | i | i | 62%* | i
Cc1ccnc(SCc2cc(=O)c(OC(=O)c3ccco3)co2)n1 | i | -5.8* | i | i | 61%* | i
